# Rab9 promoter act – activators of Rab9 promoter; AID 485297; 320,000 tested, 2.8% active; Potency, µM (top dose mostly 9.22 µM), inactives show at the highest dose activation, negative = inhibition, usual class: activators; Huh7 Rab9 promoter-luciferase reporter, luminescence, 24 h; note: % of control where 0% means no effect; nearly all actives have a fitted effect of over 60% in size
#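 Measured in stably transfected Huh7 cells bearing a Rab9 promoter–luciferase construct: 24 h compound treatment at 37 °C, followed by luminescence detection.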
# FLuc counter – counter-screen for miR-21 project: firefly luciferase inhibitors or activators; P08659; purified FLuc, Km substrates, luminescence inhibition; Potency, µM (doses to about 57.5 µM), inactives show top-dose activity change, negative = inhibition, usual class: inhibitors; 360,000 tested, 6.9% active; AID 588342;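 note: plate controls were vehicle for no effect and reference inhibitor for full effect; nearly all actives have a fitted effect of over 55% in size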
# Target sequence (P08659 whole entry, looked up): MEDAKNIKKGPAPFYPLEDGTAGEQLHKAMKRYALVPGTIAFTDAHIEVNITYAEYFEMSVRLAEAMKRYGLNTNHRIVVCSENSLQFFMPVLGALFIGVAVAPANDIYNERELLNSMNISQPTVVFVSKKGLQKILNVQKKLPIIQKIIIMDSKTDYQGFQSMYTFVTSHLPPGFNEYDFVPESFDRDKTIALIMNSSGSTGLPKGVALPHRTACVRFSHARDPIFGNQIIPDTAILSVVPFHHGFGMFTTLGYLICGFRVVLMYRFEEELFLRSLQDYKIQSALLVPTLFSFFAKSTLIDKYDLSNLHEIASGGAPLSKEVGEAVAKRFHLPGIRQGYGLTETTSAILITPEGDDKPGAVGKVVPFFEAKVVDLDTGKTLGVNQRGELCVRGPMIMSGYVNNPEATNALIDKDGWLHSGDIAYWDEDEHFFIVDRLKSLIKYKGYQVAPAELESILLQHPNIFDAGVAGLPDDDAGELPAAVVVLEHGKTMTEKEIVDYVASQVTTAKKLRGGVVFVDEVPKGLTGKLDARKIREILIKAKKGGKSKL
#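 Biochemical qHTS of compounds, final roughly 60 µM downward over six points, against 10 nM purified firefly luciferase using Km concentrations of substrates (10 uM D-luciferin, 10 uM ATP) in Tris acetate pH 7.5 buffer; luminescence output.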
# ELG1 repair inh – ELG1-dependent DNA repair inhibition; AID 504467; 330,000 tested, 2.3% active; Potency, µM (doses to about 46.1 µM), inactives show top-dose activity change, negative = inhibition, most hits filed as inhibitors; HEK293T ELG1-luciferase reporter, luminescence, 16 h; DNA damage induced by 5-fluorouridine; note: % is set by controls: 0 for no effect and ±100 for the full control effect; nearly all actives have a fitted effect of over 55% in size
#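 Cells (2,000 per well) received 5-fluorouridine plus test compound or DMSO and were incubated 16 hr at 37 °C, 5% CO2. Luciferase activity was read by luminescence 30 min after ONE-Glo addition; signal suppression marked inhibition of damage-induced ELG1 function.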
# ELG1 genotoxic – genotoxicity induction in ELG1-luciferase HEK293T cells; Potency, µM (doses to about 46 µM), for the others: at the top dose activity change, positive = activation, usual class: activators; HEK293T ELG1-luciferase reporter, luminescence, 16 h; 330,000 tested, 1.3% active; note: % of control where 0% means no effect; nearly all actives have a fitted effect of over 60% in size
#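 HEK293T cells expressing luciferase-tagged ELG1 were exposed to compound or DMSO vehicle for 16 hr at 37 °C and 5% CO2. Luciferase activity was then measured with ONE-Glo after 30 min at room temperature.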
# NPC1 promoter act – NPC1 promoter activation; Huh7 NPC1 promoter luciferase reporter, 24 h; Potency, µM (doses to about 9.22 µM), for the others: top-dose activation, actives largely listed as activators; 320,000 tested, 2.4% active; note: % of control where 0% means no effect; nearly all actives have a fitted effect of over 60% in size
#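 In 1536-well qHTS, Huh7 cells harboring an NPC1 promoter–luciferase construct received compound for 24 h; activation was quantified by luminescence following luciferase reagent addition.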
# SMN2 splice up – increases expression of the SMN2 splice variant; AID 1458; 210,000 tested, 2.8% active; HEK293 SMN2-luciferase splicing reporter, luminescence, 30-36 h; Potency, µM (doses to about 46.1 µM), without a hit: at the top dose activity change, positive = activation, most hits filed as activators; note: % of control where 0% means no effect; nearly all actives have a fitted effect of over 55% in size
#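 HEK293 cells carry an SMN2 minigene-luciferase reporter in which exon 7 inclusion puts luciferase in frame. Cells were seeded at 2000 cells/well, attached for 10-12 hours, then exposed to compounds for 30-36 hours at 37C before ONE-Glo luminescence.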
# * hit, by the source's call; ? = inconclusive; nt = not tested or not shown; [ ] = another dose, or the depositor's remark. The list is not random: actives were taken first. Their share in the collection is about 9.2%. Calls come from the whole dose curve; as a rule, active = well fitted curve in the direction sought with a large enough effect; inconclusive = small, poorly fitted or top-dose-only effect, or another doubt; inactive = no such curve, though single readings can be large; an effect the other way counts as inactive or inconclusive. Potency is the fitted concentration of half-maximal effect.
SMILES,Rab9 promoter act,FLuc counter,ELG1 repair inh,ELG1 genotoxic,NPC1 promoter act,SMN2 splice up
O=C1C=C(Nc2ccc(Cl)cc2)C(=O)N1c1ccc(Cl)cc1,15%,2%,?,4%,9%,11%
CNc1ccc(/C=C(\C#N)C(=O)Nc2ccccn2)cc1[N+](=O)[O-],0%,0%,16%,0%,2%,nt
O=C(Nc1ccc(F)cc1F)c1ccc(CN2CC(=O)N3CCCCC3C2=O)cc1 (stereo not drawn),nt,6%,nt,nt,nt,nt
Cc1ccc2nc(COc3cccc(NC(=O)COc4ccccc4F)c3)cc(=O)n2c1,nt,2%,nt,nt,nt,nt
O=C1NN(c2ccc(F)cc2)C(=O)/C1=C\C=C\c1ccco1,6%,?,-1%,9%,1%,19%
COc1cccc(CNn2c(-c3cccc(C)c3)nc3ccccc3c2=O)c1,-4%,1%,21µM*,-21%,0%,-20%
Oc1cc(Nc2cccnc2)cc2cccnc12,-34%,0%,?,4%,-33%,nt
CC(C)(C)c1cc(NC(=O)CSc2nnc(N)s2)n(-c2ccccc2)n1,-1%,4%,-16%,3%,1%,nt
COc1cccc(CN(C)C(=O)c2ccc(COc3ccc(Cl)cc3)cc2)c1OC,29%,13µM*,?,?,?,nt
COc1cc(C(C)=O)ccc1OCC(O)CN1CCN(c2cc(C)cc(C)c2)CC1 (stereo not drawn),-6%,2%,13µM*,-8%,-4%,nt
O=S(=O)(c1ccc(N2CCN(S(=O)(=O)c3ccc4c(c3)OCCO4)CC2)nc1)N1CCCC1,1%,9%,8.2µM*,-6%,-6%,nt
CC(=O)Nc1ccc(-c2csc(NCc3ccco3)n2)cc1,2µM*,7.6µM*,?,?,2.5µM*,13µM*
C[C@@H](NC(=O)c1coc(=O)c(Br)c1)c1ccccc1,8%,-2%,?,21µM*,2%,13µM*
Cc1ccc(NC(=O)Cn2c(=O)c3cc(Cl)ccc3n3nncc23)cc1,nt,-2%,nt,nt,nt,-8%
CCOC(=O)/C(=N\Nc1ncnc2ccccc12)c1ccc(OC)cc1,3.2µM*,5.4µM*,?,?,3.5µM*,nt
Cn1c2ccccc2c2nnc(SCC(=O)Nc3cccc(O)c3)nc21,6%,6.7µM*,-2%,11%,-1%,nt
CC1(C)OC(=O)C(=CNc2ccccc2)C(=O)O1,0%,?,0%,12%,-3%,-4%
CC(C)N(Cc1ccccc1)C(=O)CN1C(=O)NC2(CCOc3ccccc32)C1=O (stereo not drawn),nt,nt,-4%,-3%,nt,nt
CCc1ccc(-n2c(=O)c3c4c(sc3n(Cc3ccccc3C#N)c2=O)CCC4)cc1,nt,-2%,nt,nt,nt,-3%
COc1ccc(-c2cc3ccc(O)cc3oc2=O)cc1,3.2µM*,4.8µM*,?,8.2µM*,1.3µM*,nt
CC1=Nc2cc(C(=O)NCCc3ccccc3)ccc2Sc2c(C)ccc(C)c21,nt,-3%,nt,nt,nt,-34%
O=C1Nc2cc(C(=O)N3CCN(c4ccccn4)CC3)ccc2S/C1=C\c1ccccc1,-4%,-24%,18µM*,-3%,0%,nt
Cc1ccc(-c2nc3ccc(C(=O)O)cc3nc2-c2ccc(C)cc2)cc1,-4%,1%,?,0%,0%,-10%
CCN(CC)C(=O)c1cc(-c2ccc3c(c2)OCO3)on1,3.5µM*,9.5µM*,?,?,4µM*,nt
COc1ccc(C(=O)Nc2cc(C)on2)c(OC)c1,3.2µM*,11µM*,?,?,3.2µM*,nt
CCCCn1nnnc1SCC(=O)Nc1sc2c(c1C#N)CCCC2,-3%,-10%,?,-5%,19%,-22%
CN(C)c1nc(OCCNC(=O)COc2ccc(Cl)cc2Cl)nc(N2CCOCC2)n1,-10%,3%,?,0%,4%,8%

# Compound activity as filed in PubChem.
